“And” between values parts separate entries of the source, which are not always exact repeats. Identical values can stand only once. Inconclusive results are not listed. The source made the active and inactive calls. Calls follow the shape of the full dose curve.
target: Acetylcholinesterase (Homo sapiens) (UniProt P22303); experiment: Acetylcholinesterase (AChE) small molecule antagonists: colormetric cell-based qHTS assay (AID 1347395); conditions: SH-SY5Y cells AChE activity, colorimetric (Ellman); series mostly up to 115 µM; activity, negative = inhibition: at the top concentration; also: nearly all actives have a fitted effect of over 30% in size
Summary of the method: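 After overnight attachment at 37 C, SH-SY5Y cells get 30 min compound exposure; detection cocktail (acetylthiocholine, DTNB) then incubates 90 min at 37 C, and absorbance reflects AChE-generated thiocholine.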
% is scaled to controls: 0 for no effect and ±100 for the full control effect; potency is read from the fitted curve at half-maximal effect.

Sequence of Acetylcholinesterase (Homo sapiens) (P22303 whole entry, looked up): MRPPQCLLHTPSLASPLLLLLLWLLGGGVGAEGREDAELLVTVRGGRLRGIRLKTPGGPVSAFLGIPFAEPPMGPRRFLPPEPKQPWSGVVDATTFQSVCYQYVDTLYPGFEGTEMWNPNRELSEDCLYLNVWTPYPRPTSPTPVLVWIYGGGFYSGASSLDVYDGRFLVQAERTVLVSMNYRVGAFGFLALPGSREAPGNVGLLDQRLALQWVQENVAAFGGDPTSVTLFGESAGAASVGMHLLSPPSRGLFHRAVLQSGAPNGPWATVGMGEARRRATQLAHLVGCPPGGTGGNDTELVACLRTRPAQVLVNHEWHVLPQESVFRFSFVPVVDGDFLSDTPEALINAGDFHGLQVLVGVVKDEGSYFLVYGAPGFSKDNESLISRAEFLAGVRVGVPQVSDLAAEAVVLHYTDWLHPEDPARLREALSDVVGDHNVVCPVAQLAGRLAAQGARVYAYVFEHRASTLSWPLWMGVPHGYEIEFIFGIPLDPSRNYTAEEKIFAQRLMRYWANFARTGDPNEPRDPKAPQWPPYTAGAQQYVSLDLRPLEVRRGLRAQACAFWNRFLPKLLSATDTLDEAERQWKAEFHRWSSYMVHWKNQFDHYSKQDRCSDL

SMILES	Potency	activity, negative = inhibition
COC(=O)c1cccc(C(=O)OC)c1	inactive	
O=C(Cl)c1ccc(C(=O)Cl)cc1	inactive	
CC(=O)[O][Al][O]C(C)=O		4.58% (inactive)
CC(=O)[C@@]1(O)CC[C@H]2[C@@H]3C[C@H](C)C4=CC(=O)C=C[C@]4(C)[C@@]3(F)[C@@H](O)C[C@@]21C	inactive	
CC(=O)OC1CCCCC1		1.23% (inactive)
Cc1ccc(Cl)c(Nc2ccccc2C(=O)O)c1Cl		0% [at 52.9 µM] (inactive)
CO/N=C(/C(=O)N[C@@H]1C(=O)N2C(C(=O)O)=C(Cn3nnc(C)n3)CS[C@H]12)c1csc(N)n1		5.65% [at 52.9 µM] (inactive)
C[N+]1(C)CCC(=C(c2ccccc2)c2ccccc2)CC1		2.02% [at 52.9 µM] (inactive)
C=C[C@@]1(C)CC(=O)[C@]2(O)[C@@]3(C)[C@@H](O)CCC(C)(C)[C@@H]3[C@H](O)[C@H](OC(C)=O)[C@@]2(C)O1	inactive	
CCCNCCC		2.25% (inactive)
CC(C)=CCO	inactive	
O=C(O)c1cc(C(=O)O)cc(C(=O)O)c1		0.463% (inactive)
CNc1ncnc2nc[nH]c12		-0.0135% (inactive)
CCCCCCCCCCCCCC(=O)O	inactive	
Cc1cn([C@H]2C=C[C@@H](CO)O2)c(=O)[nH]c1=O	inactive	
COc1cc(OC)nc(O[C@H](C(=O)O)C(OC)(c2ccccc2)c2ccccc2)n1		-10.7% [at 52.9 µM] (inactive)
CCC(=O)O[C@@H]1C[C@H]2CC[C@]1(C)C2(C)C		0.284% (inactive)
Cc1nc2c([nH]1)c(=O)n(C)c(=O)n2Cc1ccco1		-1.58% [at 52.9 µM] (inactive)
NC(=O)N[C@@H](CCC(=O)O)C(=O)O		0.705% [at 52.9 µM] (inactive)
c1ccc(CSCc2ccccc2)cc1		1.3% (inactive)

SMILES	Potency	activity, negative = inhibition
CC(C#N)(CCC(=O)O)N=NC(C)(C#N)CCC(=O)O (stereo not given)		-2.02% (inactive)
Cc1c(C2(c3cc(Br)c(O)c(Br)c3C)OS(=O)(=O)c3ccccc32)cc(Br)c(O)c1Br		20.4% (inactive)
CC(=O)C(C)C	inactive	
CC1=C(C(=O)O)N2C(=O)[C@@H](NC(=O)[C@H](N)C3=CCC=CC3)[C@H]2SC1		-1.45% [at 52.9 µM] (inactive)
O=C(O)COc1nn(Cc2ccccc2)c2ccccc12		0.252% [at 52.9 µM] (inactive)
Cc1cc(C)c(/C=C2\C(=O)Nc3ccccc32)[nH]1		-0.182% [at 52.9 µM] (inactive)
O=C(Cl)c1cc(Cl)cc(Cl)c1		2.58% (inactive)
O=C(Nc1ccc(Cl)cc1)Nc1ccc(Cl)c(Cl)c1	inactive	
CCC=O		-0.921% (inactive)
CCN(CC)CCOC(=O)C(c1ccccc1)C1CCCCC1 (stereo not given)		-0.0881% [at 52.9 µM] (inactive)
CCCC(C)C(=O)O (stereo not given)		0.0969% (inactive)
CN/C(=C\[N+](=O)[O-])NCCSCc1csc(CN(C)C)n1	11.2 µM (active) and 13.8 µM (active)	
C[C@H]1C[C@H]2[C@@H]3CCC4=CC(=O)C=C[C@]4(C)[C@H]3C(=O)C[C@]2(C)[C@@]1(O)C(=O)CO		1.94% [at 52.9 µM] (inactive)
Cc1c(C(=O)O)cccc1[N+](=O)[O-]		-0.0598% (inactive)
O=C(c1ccccc1)c1cc(Cl)ccc1O		-5.65% (inactive)
C[C@@H]1CC[C@@]2(OC1)O[C@H]1C[C@H]3[C@@H]4CC[C@H]5C[C@@H](O)CC[C@]5(C)[C@H]4CC(=O)[C@]3(C)[C@H]1[C@@H]2C		-3.52% [at 10.5 µM] (inactive)
COc1cccc(O)c1		0% (inactive)
C[C@H](NC(CCc1ccccc1)C(=O)O)C(=O)N1CCC[C@H]1C(=O)O (stereo not given in full)		3.59% [at 52.9 µM] (inactive)
O=C(O)C1=NN(c2ccc(S(=O)(=O)O)cc2)C(=O)C1	inactive	
NCCOCCN		2.58% (inactive)

target: Acetylcholinesterase (Homo sapiens) (UniProt P22303); experiment: Acetylcholinesterase (AChE) small molecule antagonists: enzyme-based qHTS assay (AID 1347397); conditions: Potency: AChE enzyme activity inhibition; outcome: AChE enzyme activity inhibition; series mostly up to 115 µM; activity change, negative = inhibition: at the top concentration; also: nearly all actives have a fitted effect of over 55% in size
Summary of the method: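 rhAChE 50 mU/mL (dispensed) + cpd or DMSO, 30 min RT; add DTNB/acetylthiocholine cocktail, 10 min RT; colorimetric thiocholine readout. qHTS, 1536-well format.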

SMILES	Potency	activity change, negative = inhibition
COC(=O)c1cccc(C(=O)OC)c1	inactive	
O=C(Cl)c1ccc(C(=O)Cl)cc1	inactive	
CC(=O)[O][Al][O]C(C)=O		-1.16% (inactive)
CC(=O)[C@@]1(O)CC[C@H]2[C@@H]3C[C@H](C)C4=CC(=O)C=C[C@]4(C)[C@@]3(F)[C@@H](O)C[C@@]21C	inactive	
CC(=O)OC1CCCCC1		1.63% (inactive)
Cc1ccc(Cl)c(Nc2ccccc2C(=O)O)c1Cl		0.582% [at 53 µM] (inactive)
CO/N=C(/C(=O)N[C@@H]1C(=O)N2C(C(=O)O)=C(Cn3nnc(C)n3)CS[C@H]12)c1csc(N)n1		0.684% [at 53 µM] (inactive)
C[N+]1(C)CCC(=C(c2ccccc2)c2ccccc2)CC1		1.89% [at 53 µM] (inactive)
C=C[C@@]1(C)CC(=O)[C@]2(O)[C@@]3(C)[C@@H](O)CCC(C)(C)[C@@H]3[C@H](O)[C@H](OC(C)=O)[C@@]2(C)O1	inactive	
CCCNCCC		0.53% (inactive)
CC(C)=CCO	inactive	
O=C(O)c1cc(C(=O)O)cc(C(=O)O)c1		1.5% (inactive)
CNc1ncnc2nc[nH]c12		0.779% (inactive)
CCCCCCCCCCCCCC(=O)O	inactive	
Cc1cn([C@H]2C=C[C@@H](CO)O2)c(=O)[nH]c1=O	inactive	
COc1cc(OC)nc(O[C@H](C(=O)O)C(OC)(c2ccccc2)c2ccccc2)n1		1.77% [at 53 µM] (inactive)
CCC(=O)O[C@@H]1C[C@H]2CC[C@]1(C)C2(C)C		-0.365% (inactive)
Cc1nc2c([nH]1)c(=O)n(C)c(=O)n2Cc1ccco1		1.77% [at 53 µM] (inactive)
NC(=O)N[C@@H](CCC(=O)O)C(=O)O		0.728% [at 53 µM] (inactive)
c1ccc(CSCc2ccccc2)cc1		-0.547% (inactive)

SMILES	Potency	activity change, negative = inhibition
CC(C#N)(CCC(=O)O)N=NC(C)(C#N)CCC(=O)O (stereo not given)		-4.12% (inactive)
Cc1c(C2(c3cc(Br)c(O)c(Br)c3C)OS(=O)(=O)c3ccccc32)cc(Br)c(O)c1Br		12% (inactive)
CC(=O)C(C)C	inactive	
CC1=C(C(=O)O)N2C(=O)[C@@H](NC(=O)[C@H](N)C3=CCC=CC3)[C@H]2SC1		0.656% [at 53 µM] (inactive)
O=C(O)COc1nn(Cc2ccccc2)c2ccccc12		-2.02% [at 53 µM] (inactive)
Cc1cc(C)c(/C=C2\C(=O)Nc3ccccc32)[nH]1		0.139% [at 53 µM] (inactive)
O=C(Cl)c1cc(Cl)cc(Cl)c1		2.1% (inactive)
O=C(Nc1ccc(Cl)cc1)Nc1ccc(Cl)c(Cl)c1	inactive	
CCC=O		0.438% (inactive)
CCN(CC)CCOC(=O)C(c1ccccc1)C1CCCCC1 (stereo not given)		0.175% [at 53 µM] (inactive)
CCCC(C)C(=O)O (stereo not given)		0.542% (inactive)
CN/C(=C\[N+](=O)[O-])NCCSCc1csc(CN(C)C)n1	35.6 µM (active) and 27.5 µM (active)	
C[C@H]1C[C@H]2[C@@H]3CCC4=CC(=O)C=C[C@]4(C)[C@H]3C(=O)C[C@]2(C)[C@@]1(O)C(=O)CO		0.125% [at 53 µM] (inactive)
Cc1c(C(=O)O)cccc1[N+](=O)[O-]		0.813% (inactive)
O=C(c1ccccc1)c1cc(Cl)ccc1O		-1.23% (inactive)
C[C@@H]1CC[C@@]2(OC1)O[C@H]1C[C@H]3[C@@H]4CC[C@H]5C[C@@H](O)CC[C@]5(C)[C@H]4CC(=O)[C@]3(C)[C@H]1[C@@H]2C		-1.66% [at 10.5 µM] (inactive)
COc1cccc(O)c1		0.0319% (inactive)
C[C@H](NC(CCc1ccccc1)C(=O)O)C(=O)N1CCC[C@H]1C(=O)O (stereo not given in full)		1.01% [at 53 µM] (inactive)
O=C(O)C1=NN(c2ccc(S(=O)(=O)O)cc2)C(=O)C1	inactive	
NCCOCCN		-0.0378% (inactive)
